Values joined by “and” are separate entries in the source; they are usually repeats but may differ in a detail not shown here. Equal values may be shown once. Out of some 290,000 compounds screened, about 1,800 (0.62%) were called active. Only a selection was taken, and actives are over-represented in it overall. A number with no mark means an inactive call. Cut-off read from the data, not from the text of the source: active = inhibition above about 50%; inactive = the rest.
Assay: NOD2 signaling inhibitors, cell-based, luminescence, uHTS, HEK293 (AID 1566)
Settings: HEK293 NOD2/NF-kB luciferase reporter, at 4 µM, active compounds read high

Row | SMILES | inhibition
1 | COc1ccc(COC(=O)C2=C(C)NC(=O)NC2c2ccc(O)cc2)cc1 (centres undefined) | 5.6%
2 | COc1ccc(NC(=O)c2c(NC(=O)CNCc3ccco3)sc3c2CCC3)cc1 | 6.3%
3 | Nc1cccc(Oc2ccc3c(c2)C(=O)NC3=O)c1 | -12.7%
4 | COCc1cc(=O)[nH]c(Nc2nc3ccccc3o2)n1 | -130%
5 | CC(C)Cn1c(=O)c(C(=O)Nc2cnccn2)c(O)c2ccccc21 | 16.2%
6 | NS(=O)(=O)c1ccc(NC(=O)COC(=O)CCc2ccc(S(=O)(=O)N3CCOCC3)cc2)cc1 | -3%
7 | Cc1ccccc1NS(=O)(=O)c1cc(OCC(N)=O)c(C)cc1Cl | 0.2%
8 | C/C(=N\NC(=O)NC1CCCCC1)c1ccco1 | -11.6%
9 | Cc1csc(SCc2nnc(-c3ccc(Cl)cc3)o2)n1 | -134%
10 | COc1ccc(NC(=O)c2cc([N+](=O)[O-])ccc2N2CCCC2)cc1 | 7.4%
11 | Cc1cc(C(=O)COc2ccc3ccc(=O)oc3c2)c(C)n1Cc1cccs1 | -4.5%
12 | COc1ccccc1OCc1nnc(SCC(=O)c2cc(Cl)ccc2OC)o1 | 57.5% (active)
13 | CCN=C1NN=C(c2ccc(C)cc2)CS1 | -71.4%
14 | Cc1cc(C(=O)COC(=O)c2ccccc2O)c(C)n1Cc1cccs1 | 89.6% (active)
15 | Cc1ccc(C(=O)Nc2nnc(S(=O)(=O)N3CCCCCC3)s2)cc1 | 4.6%
16 | CCOc1cccc(-c2nnc3sc(C4CCCCC4)nn23)c1 | 20.8%
17 | COc1ccc(CCNC(=O)c2ccc3ccccc3n2)cc1OC | 6.9%
18 | Cc1ncc(CO)c(/C=N/Nc2cccc(Cl)n2)c1O | -52.5%
19 | CC(=O)NC1=C(NC2CCS(=O)(=O)C2)C(=O)c2ccccc2C1=O (centres undefined) | 5.3%
20 | Nc1ccc(S(=O)(=O)O)cn1 | 7.7% and 2.4%
21 | CN(C)S(=O)(=O)c1cccc(NC(=O)c2cnccn2)c1 | 6.9%
22 | Cc1ccc(C(=O)OCc2cc3ccccc3[nH]c2=O)cc1 | 3.6%

Row | SMILES | inhibition
23 | COc1ccc(N2C(=O)C3C4C=CC(c5ccccc5)(C3C2=O)C2C(=O)N(c3ccc(OC)cc3)C(=O)C42)cc1 (centres undefined) | 8%
24 | COCCCN1C(=O)C(O)=C(C(=O)c2ccco2)C1c1cccc(Br)c1 (centres undefined) | 7.1%
25 | Cc1ccc(S(=O)(=O)NCc2ccc(C(=O)N3CCCC3)cc2)cc1 | -3.3%
26 | COc1ccc(-c2nc(CN3CCN(c4cc(C)nc(C)c4)CC3)c(C)o2)c2ccccc12 | 30.3%
27 | COC(=O)COc1ccc(S(=O)(=O)Nc2cc([N+](=O)[O-])ccc2C)cc1 | 8.7%
28 | CC(C)c1ccc(C(C(=O)NC2CCCC2)N(C(=O)c2csnn2)C2CC2)cc1 (centres undefined) | 12.1%
29 | CCN(CC)S(=O)(=O)c1cc(NC(=O)C(CC(C)C)NC(N)=O)ccc1C (centres undefined) | 57.5% (active)
30 | O=C(Nc1nc2c(F)cc(F)cc2s1)c1ccccn1 | 38.3%
31 | CCCCCCn1ccc(=N)cc1 | 40.3%
32 | Cc1cc(C)c(C#N)c(SCc2nnc(-c3ccccc3[N+](=O)[O-])o2)n1 | -197%
33 | COCCn1c(C)cc(C2=NNC(=Nc3ccc(OC)cc3)SC2)c1C | -9.9%
34 | COc1ccc(CS(=O)(=O)/C(Cl)=C(/Cl)C(=O)Nc2ccc(OC)nc2)cc1 | 79.2% (active)
35 | COc1cc(CC(=O)NCC2CCCCC2)cc(OC)c1OC | -1.9%
36 | N#CC(c1nc2ccccc2nc1N1CCCC1)S(=O)(=O)c1ccccc1 (centres undefined) | -3.3%
37 | O=[N+]([O-])c1ccc(-c2c(O)c3ccccc3c3nc4ccccc4nc23)cc1 | 58.6% (active)
38 | Cc1ccc2nc(NC(=O)c3ccccc3F)sc2c1 | -152%
39 | CC(CC(=O)Nc1nncs1)c1ccccc1 (centres undefined) | 20.2%
40 | O=C(CSc1nc2ccccc2c(=O)[nH]1)Nc1cccc([N+](=O)[O-])c1 | 19.4%
41 | COc1ccc(C(=O)c2cnc3ccccc3c2-c2ccccc2)cc1 | 29.3%
42 | Cc1nc2nc(SCc3ccc([N+](=O)[O-])cc3)[nH]c2cc1Br | -1%
43 | O=C(Nc1ccc2cn[nH]c2c1)c1ccc(Cl)c(S(=O)(=O)N2CCOCC2)c1 | -3.7%
44 | O=S(=O)(Nc1cc(Sc2ncn[nH]2)c(O)c2ccccc12)c1ccccc1 | 19%

Row | SMILES | inhibition
45 | Cc1cc(C(=O)COC(=O)c2ccc[nH]c2=O)c(C)n1-c1ccc(F)cc1 | -12.8%
46 | Cc1oc2c(C)c3oc(=O)c(CCC(=O)NCCCCCC(=O)O)c(C)c3cc2c1C | 18.8%
47 | Cc1cc(NC(=O)CSc2ccc3c(c2)OCCO3)no1 | 14.9%
48 | COc1ccc(S(=O)(=O)N(C)c2ccc(C(=O)N3CCN(c4ccccc4)CC3)cc2)cc1OC | 7.6%
49 | Cc1cc(C)n(C(C)CC(=O)N2CCc3ccccc32)n1 (centres undefined) | 14.5%
50 | O=C(/C=C/c1cn(-c2ccccc2)nc1-c1cccnc1)N1CCCC1 | 50.2% (active)
51 | CCOc1ccc(C(=O)N/N=C(\c2ccccc2)c2ccccn2)cc1 | -82%
52 | FC(F)(F)c1ccc(N2CCN(c3cc(-c4ccccc4)nc4ncnn34)CC2)nc1 | 52% (active)
53 | COc1ccc(S(=O)(=O)N2CCN(C3CCCC(C)C3)CC2)cc1 (centres undefined) | -12.3%
54 | O=C(CSc1nnnn1C1CCCCC1)NNC(=O)c1ccco1 | 5.4%
55 | CCOC(=O)c1ccc(NC(=S)N2CCCC(C(=O)OCC)C2)cc1 (centres undefined) | -6%
56 | O=C1CCCN2N=C(SCC(=O)Nc3cccc(C(F)(F)F)c3)SC2=N1 | 58.1% (active)
57 | COc1ccc(C(=O)Nn2c(SCc3cccc([N+](=O)[O-])c3)nc3ccccc3c2=O)cc1 | 40.4%
58 | c1ccc(-c2noc(-c3ccncc3)n2)nc1 | -43.2%
59 | CCOC(=O)C1=C(c2ccccc2)O/C(=C(\C(=O)OC)C(F)(F)F)S1 | -23%
60 | COc1ccc(CCNc2oc(COc3ccc(F)cc3)nc2C#N)cc1 | -49.7%
61 | COc1ccc(C)cc1NC(=O)CC(O)(C(F)(F)F)C(F)(F)F | 1.2%
62 | COc1cc(CN2CCC(Cc3ccccc3)CC2)cc([N+](=O)[O-])c1O | -1.9%
63 | COc1ccc(-n2c3c(cc(C#N)c2=O)C(=O)CCC3)cc1 | 6.2%
64 | COCCn1c(C)cc(C2=NNC(=Nc3ccccc3)SC2)c1C | -146%
